Values joined by “and” are separate entries in the source; they are usually repeats but may differ in a detail not shown here. Equal values may be shown once. Results filed as inconclusive are left out. The source holds several records for some structures; these can differ, active in one and inactive in another. Active and inactive are the calls of the source. The calls were made as follows, unless noted: active = hit-call score of the fitted dose curve at least 0.9, where 1 is the maximum; inconclusive = response in the unintended direction; inactive = score below 0.9.
Legend:
[1] = ATG_M_19_CIS: Attagene CIS-FACTORIAL HepG2 Assay for M19 Transcription Factor (Internal Marker) (AID 2282939; active = hit-call score of the fitted dose curve at least 0.9, where 1 is the maximum; inactive = score below 0.9); settings: HepG2 Attagene CIS-FACTORIAL M19 internal marker reporter; actives raise or lower the signal
How it was run: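 Background-control endpoint from a multiplexed HepG2 reporter panel. Cells carrying cis-regulated reporter constructs are treated 24 h, then reporter transcripts are amplified, fluorescently labelled and sized by capillary electrophoresis. DMSO defines baseline.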

[2] = ATG_FoxO_CIS: Attagene CIS-FACTORIAL HepG2 Assay for human Forkhead box O (FoxO) (AID 2282943; active = hit-call score of the fitted dose curve at least 0.9, where 1 is the maximum; inactive = score below 0.9); settings: HepG2 Attagene cis-reporter, FoxO element, mRNA; actives raise or lower the signal
How it was run: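 Values reflect reporter mRNA induction or loss in HepG2 cells 24 h post-dosing, fitted bidirectionally with DMSO as negative control and baseline. Detection used RT-PCR and fluorescence capillary electrophoresis.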

[3] = ATG_GRE_CIS: Attagene CIS-FACTORIAL HepG2 Assay for human Glucocorticoid Response Elements (GRE) (AID 2282947; active = hit-call score of the fitted dose curve at least 0.9, where 1 is the maximum; inactive = score below 0.9); settings: HepG2 GRE cis-reporter, Attagene multiplex mRNA; actives raise or lower the signal
How it was run: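 Cells (HepG2) bearing transfected cis-promoter reporter transcription units were treated with chemical for 24 hours. Reporter mRNA was measured via RT-PCR with capillary electrophoresis, and activity was fitted in both directions relative to DMSO.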

[4] = molecular target: Heat shock factor protein 1 (Homo sapiens) (UniProt Q00613); experiment: ATG_HSE_CIS: Attagene CIS-FACTORIAL HepG2 Assay for human Heat Shock Transcription Factor 1 (HSE) (AID 2282953; active = hit-call score of the fitted dose curve at least 0.9, where 1 is the maximum; inactive = score below 0.9); settings: HepG2 HSE cis-reporter, Attagene RNA transcription; actives raise or lower the signal
Chain of Heat shock factor protein 1 (Homo sapiens) (Q00613 whole entry, looked up, the tested form may be a part): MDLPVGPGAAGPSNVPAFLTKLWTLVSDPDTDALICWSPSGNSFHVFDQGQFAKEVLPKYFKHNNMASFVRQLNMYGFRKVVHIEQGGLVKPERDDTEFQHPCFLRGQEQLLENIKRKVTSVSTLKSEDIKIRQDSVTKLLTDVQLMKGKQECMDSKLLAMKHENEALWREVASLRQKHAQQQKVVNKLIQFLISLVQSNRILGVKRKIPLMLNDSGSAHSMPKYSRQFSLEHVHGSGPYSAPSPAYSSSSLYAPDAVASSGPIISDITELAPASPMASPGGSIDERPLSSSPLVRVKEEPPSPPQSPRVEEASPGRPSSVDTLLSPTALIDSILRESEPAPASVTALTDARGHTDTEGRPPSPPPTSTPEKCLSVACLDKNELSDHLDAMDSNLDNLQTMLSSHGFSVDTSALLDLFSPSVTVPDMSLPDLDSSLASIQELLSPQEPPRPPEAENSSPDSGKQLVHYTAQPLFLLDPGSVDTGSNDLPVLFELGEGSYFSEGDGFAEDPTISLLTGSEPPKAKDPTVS
How it was run: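 Cells were transfected with cis-element-driven reporter constructs, dosed for 24 h, then total RNA was reverse-transcribed and reporter cDNA amplified, FAM-labelled and digested with HpaI. Fragments were resolved by capillary electrophoresis; gain or loss was fitted against DMSO.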

[5] = ATG_RORE_CIS: Attagene CIS-FACTORIAL HepG2 Assay for human RAR-related Orphan Receptor Element (RORE) (AID 2282959; active = hit-call score of the fitted dose curve at least 0.9, where 1 is the maximum; inactive = score below 0.9); settings: HepG2 Attagene cis-factorial RORE reporter, mRNA; actives raise or lower the signal
How it was run: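 Transient MRTU transfection of human HepG2 liver cells (FuGene 6); 24 h compound exposure; TriZol RNA, oligo(dT) RT, PCR, FAM labeling, HpaI cut, CE fragment analysis. DMSO = negative control/baseline.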

[6] = ATG_M_06_TRANS: Attagene TRANS-FACTORIAL HepG2 Assay for M06 Transcription Factor (Internal Marker) (AID 2282983); settings: HepG2 Attagene TRANS M06 internal marker reporter
How it was run: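 Background control endpoint: reporter mRNA from transiently transfected HepG2 after 24 h dosing, detected by RT-PCR with capillary electrophoresis fluorescence. Analysed for gain versus DMSO.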

[7] = molecular target: Peroxisome proliferator-activated receptor gamma (Homo sapiens) (UniProt P37231); experiment: ATG_PPARg_TRANS: Attagene TRANS-FACTORIAL HepG2 Assay for human Peroxisome Proliferator-activated Receptor-gamma (PPARg) (AID 2283007)
Chain of Peroxisome proliferator-activated receptor gamma (Homo sapiens) (P37231 whole entry, looked up, the tested form may be a part): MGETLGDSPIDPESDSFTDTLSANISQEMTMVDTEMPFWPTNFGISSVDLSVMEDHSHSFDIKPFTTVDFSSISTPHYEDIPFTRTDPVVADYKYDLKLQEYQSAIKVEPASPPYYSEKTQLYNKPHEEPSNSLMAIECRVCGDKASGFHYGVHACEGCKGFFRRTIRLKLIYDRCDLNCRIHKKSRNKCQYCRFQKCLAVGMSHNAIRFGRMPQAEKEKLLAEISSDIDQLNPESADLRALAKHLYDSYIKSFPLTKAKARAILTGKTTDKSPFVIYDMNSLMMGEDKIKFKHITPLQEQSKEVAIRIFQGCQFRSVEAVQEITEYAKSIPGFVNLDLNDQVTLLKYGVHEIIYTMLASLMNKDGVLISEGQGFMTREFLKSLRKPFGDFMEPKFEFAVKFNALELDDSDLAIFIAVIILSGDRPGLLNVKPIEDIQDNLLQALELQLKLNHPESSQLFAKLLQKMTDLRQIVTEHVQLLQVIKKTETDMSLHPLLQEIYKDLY
How it was run: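 Transient transfection of HepG2 with GAL4-UAS-driven reporter units; chemical dosing 24 h; total RNA → oligo(dT) RT → PCR with reporter primers → 6-FAM primer extension → HpaI digest 2 h 37 C → capillary electrophoresis. Positive direction vs DMSO.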

[8] = molecular target: Nuclear receptor subfamily 1 group I member 2 (Homo sapiens) (UniProt O75469); experiment: ATG_PXR_TRANS: Attagene TRANS-FACTORIAL HepG2 Assay for human Pregnane X Receptor (PXR) (AID 2283008)
Chain of Nuclear receptor subfamily 1 group I member 2 (Homo sapiens) (O75469 whole entry, looked up, the tested form may be a part): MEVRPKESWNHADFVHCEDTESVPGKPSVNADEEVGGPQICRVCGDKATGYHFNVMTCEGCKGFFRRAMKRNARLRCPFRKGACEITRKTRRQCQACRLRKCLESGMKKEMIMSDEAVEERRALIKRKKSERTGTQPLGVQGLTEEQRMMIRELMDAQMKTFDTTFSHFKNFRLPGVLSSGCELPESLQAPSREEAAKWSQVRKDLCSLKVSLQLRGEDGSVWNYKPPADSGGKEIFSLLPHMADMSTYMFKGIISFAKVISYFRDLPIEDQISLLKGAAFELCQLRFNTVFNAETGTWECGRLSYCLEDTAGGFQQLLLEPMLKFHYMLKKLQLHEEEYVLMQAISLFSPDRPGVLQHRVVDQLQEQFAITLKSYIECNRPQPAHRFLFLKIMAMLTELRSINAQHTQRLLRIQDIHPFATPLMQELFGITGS
How it was run: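 Multiplexed TRANS reporter panel in HepG2; this component tracks PXR-Gal4-driven reporter mRNA after 24 h dosing, measured by RT-PCR with capillary electrophoresis fluorescence, fitted against DMSO.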

[9] = molecular target: Retinoic acid receptor RXR-alpha (Homo sapiens) (UniProt P19793); experiment: ATG_RXRa_TRANS: Attagene TRANS-FACTORIAL HepG2 Assay for human Retinoid X Receptor alpha (RXRa) (AID 2283012)
Chain of Retinoic acid receptor RXR-alpha (Homo sapiens) (P19793 whole entry, looked up, the tested form may be a part): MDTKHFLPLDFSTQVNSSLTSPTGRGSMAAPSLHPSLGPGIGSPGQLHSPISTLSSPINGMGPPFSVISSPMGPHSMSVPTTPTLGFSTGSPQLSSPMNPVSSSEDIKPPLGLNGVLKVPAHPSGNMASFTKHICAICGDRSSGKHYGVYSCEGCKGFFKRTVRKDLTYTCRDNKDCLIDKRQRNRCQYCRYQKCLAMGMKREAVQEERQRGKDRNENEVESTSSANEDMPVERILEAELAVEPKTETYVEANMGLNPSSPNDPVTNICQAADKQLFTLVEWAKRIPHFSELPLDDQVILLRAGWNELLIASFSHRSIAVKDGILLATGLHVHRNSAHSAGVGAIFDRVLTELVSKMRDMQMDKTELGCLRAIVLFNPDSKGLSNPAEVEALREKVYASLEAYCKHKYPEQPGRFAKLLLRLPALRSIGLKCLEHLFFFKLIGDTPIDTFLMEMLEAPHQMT
How it was run: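 Measures exogenous chimeric NR-GAL4 activity in transfected HepG2 liver cells after 24 h of dosing. Induced reporter mRNA was detected by RT-PCR with capillary electrophoresis, and gain of signal was analysed against DMSO.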

[10] = molecular target: human Thyroid Receptor alpha (THRa1), THRA (gene 7067) (UniProt P10827); experiment: ATG_THRa1_TRANS: Attagene TRANS-FACTORIAL HepG2 Assay for human Thyroid Receptor alpha (THRa1) (AID 2283014)
Chain of human Thyroid Receptor alpha (THRa1), THRA (gene 7067) (P10827 whole entry, looked up, the tested form may be a part): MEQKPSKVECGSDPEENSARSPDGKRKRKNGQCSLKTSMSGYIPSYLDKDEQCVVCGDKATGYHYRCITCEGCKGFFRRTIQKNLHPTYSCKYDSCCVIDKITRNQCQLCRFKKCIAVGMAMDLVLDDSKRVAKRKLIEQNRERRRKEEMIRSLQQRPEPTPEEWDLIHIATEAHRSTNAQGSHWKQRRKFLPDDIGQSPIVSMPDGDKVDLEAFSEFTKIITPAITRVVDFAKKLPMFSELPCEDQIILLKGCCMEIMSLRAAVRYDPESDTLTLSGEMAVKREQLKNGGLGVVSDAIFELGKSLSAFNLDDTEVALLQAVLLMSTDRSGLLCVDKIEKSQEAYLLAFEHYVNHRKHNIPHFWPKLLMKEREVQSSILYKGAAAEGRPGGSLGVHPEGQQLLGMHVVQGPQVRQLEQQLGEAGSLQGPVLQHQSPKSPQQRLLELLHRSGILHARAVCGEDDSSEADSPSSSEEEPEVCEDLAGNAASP
How it was run: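 Reporter transcript induction, read by capillary electrophoresis of 6-FAM-labelled RT-PCR products, reflects activity of a transfected THRa1-Gal4 fusion in HepG2 liver cells. Cells were dosed for 24 h; activity was fitted in the positive direction against DMSO.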

[11] = molecular target: Cellular tumor antigen p53 (Homo sapiens) (UniProt P04637); experiment: TOX21_p53_BLA_p2_ratio: Tox21 HCT-116 p53 Agonism Beta-lactamase Assay, Ratio, Phase 2 (AID 2283592)
Chain of Cellular tumor antigen p53 (Homo sapiens) (P04637 whole entry, looked up): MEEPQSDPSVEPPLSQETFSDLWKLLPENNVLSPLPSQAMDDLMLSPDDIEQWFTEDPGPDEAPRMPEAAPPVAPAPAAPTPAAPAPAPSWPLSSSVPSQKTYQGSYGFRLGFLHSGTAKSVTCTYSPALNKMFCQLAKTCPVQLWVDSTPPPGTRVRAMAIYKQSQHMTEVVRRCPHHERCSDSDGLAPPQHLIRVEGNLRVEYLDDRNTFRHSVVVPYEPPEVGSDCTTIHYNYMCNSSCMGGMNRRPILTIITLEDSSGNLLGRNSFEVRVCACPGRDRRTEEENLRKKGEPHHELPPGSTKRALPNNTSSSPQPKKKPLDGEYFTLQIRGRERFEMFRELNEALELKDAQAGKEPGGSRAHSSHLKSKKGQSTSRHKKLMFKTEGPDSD
How it was run: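 Plated HCT116 p53-bla cells (4000/well) received compound after 5 h, then 16 h at 37C/5% CO2. CCF4-AM added, 2 h RT. Ratio of 460 to 530 nm emission taken as the p53 reporter signal.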

[12] = molecular target: Cellular tumor antigen p53 (Homo sapiens) (UniProt P04637); experiment: TOX21_p53_BLA_p3_ratio: Tox21 HCT-116 p53 Agonism Beta-lactamase Assay, Ratio, Phase 3 (AID 2283596)
How it was run: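 Cells were seeded at 4000/well, rested 5 h at 37C, then dosed with DMSO compound solutions (217-fold dilution) for 16 h. CCF4-AM substrate was loaded for 2 h at room temperature, and the 460/530 nm emission ratio was fitted for gain of signal versus DMSO.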

[13] = molecular target: Cellular tumor antigen p53 (Homo sapiens) (UniProt P04637); experiment: TOX21_p53_BLA_p5_ratio: Tox21 HCT-116 p53 Agonism Beta-lactamase Assay, Ratio, Phase 5 (AID 2283599)
How it was run: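 HCT-116 cells carrying a p53-inducible beta-lactamase reporter were seeded at 4000 cells/well and dosed after 5 h with compound in DMSO (217-fold dilution). After 16 h at 37C, CCF4-AM substrate was added for 2 h, and the 460/530 nm emission ratio was scored as gain-of-signal versus DMSO.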

[14] = molecular target: Cellular tumor antigen p53 (Homo sapiens) (UniProt P04637); experiment: TOX21_p53_BLA_p4_ratio: Tox21 HCT-116 p53 Agonism Beta-lactamase Assay, Ratio, Phase 4 (AID 2283601)
How it was run: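 HCT116 cells carrying an inducible beta-lactamase reporter were plated at 4000 cells/well, rested 5 h, then exposed to compounds in DMSO (217-fold dilution) for 16 h at 37C. CCF4-AM substrate was loaded 2 h at room temperature; 460/530 nm emission ratio scored gain-of-signal versus DMSO.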

[15] = molecular target: Hypoxia-inducible factor 1-alpha (Homo sapiens) (UniProt Q16665); experiment: ATG_HIF1a_CIS: Attagene CIS-FACTORIAL HepG2 Assay for human Hypoxia Inducible Factor 1 (HIF1A) (AID 2282951; active = hit-call score of the fitted dose curve at least 0.9, where 1 is the maximum; inactive = score below 0.9); settings: HepG2 Attagene cis-factorial HIF1a reporter transcription; actives raise or lower the signal
Chain of Hypoxia-inducible factor 1-alpha (Homo sapiens) (Q16665 whole entry, looked up, the tested form may be a part): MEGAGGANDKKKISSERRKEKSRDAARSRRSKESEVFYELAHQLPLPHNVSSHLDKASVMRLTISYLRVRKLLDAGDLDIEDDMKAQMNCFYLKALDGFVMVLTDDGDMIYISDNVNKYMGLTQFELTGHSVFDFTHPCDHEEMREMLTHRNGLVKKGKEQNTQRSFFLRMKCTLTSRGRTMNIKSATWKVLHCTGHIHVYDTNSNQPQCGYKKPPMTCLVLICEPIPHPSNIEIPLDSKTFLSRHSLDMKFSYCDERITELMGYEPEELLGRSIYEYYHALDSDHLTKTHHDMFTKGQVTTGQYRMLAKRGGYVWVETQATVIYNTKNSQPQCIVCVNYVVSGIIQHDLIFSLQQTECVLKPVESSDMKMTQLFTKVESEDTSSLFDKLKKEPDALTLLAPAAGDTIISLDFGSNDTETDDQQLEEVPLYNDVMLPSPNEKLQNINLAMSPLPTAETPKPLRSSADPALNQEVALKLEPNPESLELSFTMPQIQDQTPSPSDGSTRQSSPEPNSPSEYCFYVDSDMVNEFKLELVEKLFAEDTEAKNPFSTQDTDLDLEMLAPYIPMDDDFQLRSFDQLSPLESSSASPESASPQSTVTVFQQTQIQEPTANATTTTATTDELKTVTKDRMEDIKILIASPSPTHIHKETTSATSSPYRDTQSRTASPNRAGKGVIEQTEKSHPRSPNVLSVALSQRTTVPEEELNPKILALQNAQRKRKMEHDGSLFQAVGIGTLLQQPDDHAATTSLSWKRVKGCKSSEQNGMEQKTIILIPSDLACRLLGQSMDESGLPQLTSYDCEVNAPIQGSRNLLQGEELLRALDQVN
How it was run: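 Transient MRTU transfection of human HepG2 liver cells, 24 h compound treatment, then total RNA isolation, oligo(dT) reverse transcription, PCR amplification, fluorescent labelling and capillary electrophoresis of reporter fragments. Gain or loss relative to DMSO.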

[16] = molecular target: Hepatocyte nuclear factor 4-alpha (Homo sapiens) (UniProt P41235); experiment: ATG_HNF4a_TRANS: Attagene TRANS-FACTORIAL HepG2 Assay for human Hepatocyte Nuclear Factor 4 alpha (HNF4a) (AID 2282982); settings: HepG2 HNF4a transactivation reporter, mRNA readout
Chain of Hepatocyte nuclear factor 4-alpha (Homo sapiens) (P41235 whole entry, looked up, the tested form may be a part): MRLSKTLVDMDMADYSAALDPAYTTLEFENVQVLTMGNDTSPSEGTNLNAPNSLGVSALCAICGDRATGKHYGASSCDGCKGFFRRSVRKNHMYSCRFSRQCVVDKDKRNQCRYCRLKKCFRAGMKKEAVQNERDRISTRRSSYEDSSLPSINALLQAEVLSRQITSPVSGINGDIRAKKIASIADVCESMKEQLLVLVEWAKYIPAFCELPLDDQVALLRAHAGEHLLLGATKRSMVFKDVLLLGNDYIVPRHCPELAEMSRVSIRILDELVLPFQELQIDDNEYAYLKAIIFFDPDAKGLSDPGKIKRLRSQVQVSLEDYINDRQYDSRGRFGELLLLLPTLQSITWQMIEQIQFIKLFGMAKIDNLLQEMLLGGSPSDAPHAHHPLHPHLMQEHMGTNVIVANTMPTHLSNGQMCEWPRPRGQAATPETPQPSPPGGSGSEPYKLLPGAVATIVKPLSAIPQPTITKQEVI
How it was run: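 In this trans-factorial format, a chimeric HNF4a-GAL4 fusion drives a GAL4-UAS reporter in transfected HepG2 liver cells. After 24 h treatment, reporter mRNA induction is measured by RT-PCR with capillary electrophoresis, relative to DMSO.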

[17] = ATG_PBREM_CIS: Attagene CIS-FACTORIAL HepG2 Assay for human Phenobarbital-responsive Enhancer Module (PBREM) (AID 2282955; active = hit-call score of the fitted dose curve at least 0.9, where 1 is the maximum; inactive = score below 0.9); settings: HepG2 PBREM cis-reporter, Attagene multiplexed transcription; actives raise or lower the signal
How it was run: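 Endogenous transcription factors in human liver HepG2 cells drive a PBREM cis-element reporter, whose transcript level after 24 h treatment is quantified by RT-PCR with capillary electrophoresis; activity fitted in both directions against DMSO.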

[18] = ATG_NRF2_ARE_CIS: Attagene CIS-FACTORIAL HepG2 Assay for human Nuclear Factor Erythroid 2 Related Factor 2 (NFR2) response to Antioxidant Response Elements (ARE) (AID 2282992; active = hit-call score of the fitted dose curve at least 0.9, where 1 is the maximum; inactive = score below 0.9); settings: HepG2 Attagene ARE/NRF2 reporter, transcription factor activity; actives raise or lower the signal
How it was run: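 Using transiently transfected HepG2 cells exposed for 24 h, reporter mRNA levels were determined by RT-PCR with fluorescent primer extension and capillary electrophoresis, analysed for gain or loss of signal against DMSO.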

[19] = TOX21_p53_BLA_p5_viability: Viability Assessment in the Tox21 HCT-116 p53 Agonism Beta-lactamase Assay, Phase 5 (AID 2283600)
How it was run: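 Workflow: seed 4000 cells per well, wait 5 h, add compounds (DMSO, 217-fold dilution), incubate 16 h, load CCF4-AM 2 h, add CellTiter-Glo, read luminescence after 30 min.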

[20] = molecular target: human Peroxisome Proliferator-activated Receptor alpha (PPARa), PPARA (gene 5465) (UniProt Q07869); experiment: ATG_PPARa_TRANS: Attagene TRANS-FACTORIAL HepG2 Assay for human Peroxisome Proliferator-activated Receptor alpha (PPARa) (AID 2283001)
Chain of human Peroxisome Proliferator-activated Receptor alpha (PPARa), PPARA (gene 5465) (Q07869 whole entry, looked up): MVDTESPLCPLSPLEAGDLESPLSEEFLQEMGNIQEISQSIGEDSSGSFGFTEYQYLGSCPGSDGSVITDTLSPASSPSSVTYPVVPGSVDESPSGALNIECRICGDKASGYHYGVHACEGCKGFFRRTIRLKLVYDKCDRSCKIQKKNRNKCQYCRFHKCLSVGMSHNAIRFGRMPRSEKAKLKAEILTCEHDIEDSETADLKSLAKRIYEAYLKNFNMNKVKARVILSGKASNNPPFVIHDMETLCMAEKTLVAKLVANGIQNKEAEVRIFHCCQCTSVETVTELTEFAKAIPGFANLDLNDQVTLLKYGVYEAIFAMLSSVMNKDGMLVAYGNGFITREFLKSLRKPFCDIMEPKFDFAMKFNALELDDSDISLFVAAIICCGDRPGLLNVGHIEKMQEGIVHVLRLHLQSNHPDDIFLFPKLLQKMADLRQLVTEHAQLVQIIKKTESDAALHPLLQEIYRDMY
How it was run: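 Cells (HepG2) are transfected with multiple reporter transcription units, exposed to chemical for 24 h, then total RNA is reverse-transcribed and amplified. Labelled products are quantified by capillary electrophoresis; induction is referenced to DMSO.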

Measured: AC50

O=C(NCNC(=O)NC1C(=O)NC(=O)N1CO)NC1C(=O)NC(=O)N1CO (stereo not drawn)
inactive: [1] | [2] | [3] | [4] | [5] | [6] | [7] | [8] | [9] | [10] | [11] | [12] | [13] | [14]

C[N+](C)=CCl
inactive: [2] | [3] | [15] | [4] | [16] | [6] | [7] | [9] | [10]

c1cc(OCC2CO2)ccc1Cc1ccc(OCC2CO2)cc1 (stereo not drawn)
active: [4] 62.6 µM | [18] 8.95 µM | [8] 20.6 µM | [12] 75.1 µM and 79.5 µM | [14] 65.9 µM and 82.3 µM
inactive: [1] | [3] | [15] | [17] | [5] | [16] | [6] | [9] | [11] | [13] | [19]

C=C(Cl)CCl
inactive: [2] | [3] | [4] | [5] | [16] | [6] | [18] | [20] | [7] | [8] | [9] | [10] | [11] | [12] | [13] | [19] | [14]

CC(C)(c1cc(Cl)c(O)c(Cl)c1)c1cc(Cl)c(O)c(Cl)c1
active: [7] 3.75 µM | [8] 1.87 µM | [11] 37 µM and 16.5 µM | [12] 48.2 µM and 17.7 µM | [13] 24.2 µM | [14] 19.7 µM
inactive: [2] | [3] | [15] | [5] | [16] | [6] | [9] | [10] | [13] | [19] | [14]

From PubChem BioAssay (EPA / NIEHS)
